Source: PubChem BioAssay
Most compounds without a hit are left out; they make up all but 17% or so of the library.
TDP1 cell noCPT – qHTS for Inhibitors of human tyrosyl-DNA phosphodiesterase 1 (TDP1): qHTS in cells in absence of CPT | AID 686978, 2013 | Potency, µM (top dose mostly 46.2 µM), hits mostly inhibitors | actives 15% (n = 420,000) | DT40 Tdp1-/- hTDP1 cells, no CPT, ATP luminescence, 48 h; note: nearly all actives have a fitted effect of over 55% in size
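Growth of hTDP1-complemented DT40 Tdp1-knockout cells is measured by ATP luminescence after at least 48 hr compound exposure at 37 °C, with DMSO substituting for the 20 nM CPT used in the parallel screen.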
HepG2 viability – kills HepG2 cells in TGF-b inhibitor counter-screen; HepG2 CAGA-GFP viability, ATP luminescence, 18 h; Potency, µM (highest dose often 46.1 µM), most hits filed as cytotoxic; actives 0.76% (n = 410,000); AID 588856
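HepG2 CAGA-GFP cells (1000/well, DMEM with 1% FBS) received compound, then TGF-beta at 500 pg/mL final, and were incubated 18 hours at 37 degrees C. Viability was read by CellTiter-Glo luminescence. Media-only wells were set as complete cell-killing and DMSO as no toxicity.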
HT1080 IDH1KD tx – HT-1080 IDH1 knockdown cell toxicity (counter line) | AID 686971 | actives 2% (n = 360,000) | HT-1080 IDH1 knockdown viability, ATP luminescence, 48 h | Potency, µM (series often up to 46.1 µM), usual class: cytotoxic
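Cytotoxicity counter-line: IDH1KD HT-1080, 48 h, CellTiter-Glo. Curves classed by r2, magnitude and activity.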
HT1080NT lethal – kills 2HG-producing HT-1080-NT fibrosarcoma cells; actives 1.6% (n = 360,000); HT-1080-NT fibrosarcoma viability, CellTiter-Glo ATP luminescence, 48 h; Potency, µM (top dose mostly 46.1 µM), most hits filed as cytotoxic;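 note: NT is the 2HG producing partner of a matched IDH1 knockdown line; nearly all actives have a fitted effect of over 55% in size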
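750 cells/well, RPMI + 5% FBS; 2 h settle, compound pin-transfer, 48 h at 37 degrees C. CellTiter-Glo 10 min RT, luminescence. Normalized to DMSO and media-only wells.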
DT40 TDP1 CPT – DT40-hTDP1 cell growth loss with CPT; chicken DT40 Tdp1-/-;hTDP1 cells + 20 nM CPT, ATP luminescence, 48 h; Potency, µM (doses to about 46.2 µM), most hits filed as inhibitors; actives 12% (n = 420,000); AID 686979; note: nearly all actives have a fitted effect of over 55% in size
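Cell growth measured by CellTiter-Glo luminescence after a minimum 48 h, 37 C compound exposure with 20 nM CPT in Tdp1-knockout DT40 cells stably expressing hTDP1, seeded 400/well; qHTS titration format.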
TGFb SMAD3 inh – blocks TGF-b signaling. HepG2 CAGA-GFP TGF-b/SMAD3 reporter, GFP fluorescence, 18 h; TGF-beta stimulated, 500 pg/mL final. Potency, µM (titrated, usually from 46.1 µM), usual class: inhibitors. actives 1.2% (n = 410,000). AID 588855; note: nearly all actives have a fitted effect of over 65% in size
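Using HEPG2 CAGA-GFP reporter cells at 1000 cells/well, we pinned test compounds, stimulated with recombinant TGF-beta (500 pg/mL final) and measured total well GFP after 18 h.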
A number is an active result. Calls come from the whole dose curve; as a rule, active = well fitted curve in the direction sought with a large enough effect; inconclusive = small, poorly fitted or top-dose-only effect, or another doubt; inactive = no such curve, though single readings can be large; an effect the other way counts as inactive or inconclusive.

`COc1cc(C2c3c(-c4ccccc4)n[nH]c3C(=O)N2c2ccc(C(=O)O)cc2)ccc1O` (stereo unspecified) gave TDP1 cell noCPT inactive, HepG2 viability inactive, HT1080 IDH1KD tx inactive, HT1080NT lethal inactive, DT40 TDP1 CPT inactive and TGFb SMAD3 inh inactive.
For Cc1ccc(CC(=O)NC2CCN(Cc3ccccc3)CC2)cc1 the results were TDP1 cell noCPT inactive, HepG2 viability inactive, HT1080 IDH1KD tx inactive, HT1080NT lethal inactive, DT40 TDP1 CPT inactive and TGFb SMAD3 inh inactive.
Screening COc1ccc(C(=O)O/N=C2\C(=O)N(C)c3ccccc32)cc1 returned TDP1 cell noCPT 5.8µM, HepG2 viability inactive, HT1080 IDH1KD tx inactive, HT1080NT lethal inactive, DT40 TDP1 CPT 7.3µM and TGFb SMAD3 inh inactive.
Cc1ccccc1-n1c(C)cc(/C=N/Nc2ccc([N+](=O)[O-])cn2)c1C was read as TDP1 cell noCPT inconclusive, HepG2 viability inactive, HT1080 IDH1KD tx inconclusive, HT1080NT lethal 23.1µM, DT40 TDP1 CPT 25.9µM and TGFb SMAD3 inh inactive.
`CCN(CC)C(=O)C1=C(C)N(Cc2ccccc2)C(=O)C(CC(=O)NCc2ccco2)C1` (stereo unspecified) gave TDP1 cell noCPT inactive, HepG2 viability inactive, HT1080 IDH1KD tx inactive, HT1080NT lethal inactive, DT40 TDP1 CPT inactive and TGFb SMAD3 inh inactive.
COc1ccc(-c2csc(C(C)(O)c3cccc(F)c3)n2)cc1 (stereo unspecified) was read as TDP1 cell noCPT 13µM, HepG2 viability inactive, HT1080 IDH1KD tx inconclusive, HT1080NT lethal inactive, DT40 TDP1 CPT 18.4µM and TGFb SMAD3 inh inactive.
CC[C@H]1O[C@H](C)CC2=C1C(=O)OC(C)(C)O2 was read as TDP1 cell noCPT inactive, HT1080 IDH1KD tx inactive, HT1080NT lethal inactive and DT40 TDP1 CPT inactive.
Screening Cc1cc(=O)oc2cc(OCC(=O)Nc3nccs3)ccc12 returned TDP1 cell noCPT inactive, HepG2 viability inactive, HT1080 IDH1KD tx inactive, HT1080NT lethal inactive, DT40 TDP1 CPT inactive and TGFb SMAD3 inh inactive.
For COc1ccc(C2=Nc3ccccc3N(C(=O)c3ccncc3)C2C(=O)NC(C)C)cc1 (stereo unspecified) the results were TDP1 cell noCPT inactive, HT1080 IDH1KD tx inactive, HT1080NT lethal inactive and DT40 TDP1 CPT inconclusive.
`O=C1c2[nH]nc(-c3ccccc3)c2C(c2ccccc2)N1c1cccc(C(F)(F)F)c1` (stereo unspecified) gave TDP1 cell noCPT 16µM, HepG2 viability 18µM, DT40 TDP1 CPT 12µM and TGFb SMAD3 inh inconclusive.
`O=C(COc1ccc([N+](=O)[O-])cc1)N1CCN(c2nnc(-c3ccccc3)c3ccccc23)CC1` gave TDP1 cell noCPT 8.2µM, HepG2 viability inactive, HT1080 IDH1KD tx inactive, HT1080NT lethal inactive, DT40 TDP1 CPT 21µM and TGFb SMAD3 inh inactive.
Cc1cc(C)c2sc(N3CCN(C(=O)c4ccc(N(C)C)cc4)CC3)nc2c1 was read as TDP1 cell noCPT 14.6µM, HepG2 viability inactive, DT40 TDP1 CPT inconclusive and TGFb SMAD3 inh inactive.
Screening CCN1CCN(S(=O)(=O)c2ccc(Cl)c(C(=O)Nc3nnc(CC(C)C)s3)c2)CC1 returned TDP1 cell noCPT inconclusive, HepG2 viability inactive, HT1080 IDH1KD tx inactive, HT1080NT lethal inactive, DT40 TDP1 CPT 23µM and TGFb SMAD3 inh inactive.
Cc1cc(N=Nc2ccc(C)c(N=Nc3cc(C)c(N)cc3N)c2)c(N)cc1N was read as TDP1 cell noCPT 11.6µM, HepG2 viability inactive, HT1080 IDH1KD tx inactive, HT1080NT lethal inactive, DT40 TDP1 CPT inconclusive and TGFb SMAD3 inh inactive.
For CN(CC(=O)Nc1ccccc1Cl)C(=O)Cn1cc(C(F)(F)F)cc(Cl)c1=O the results were TDP1 cell noCPT inactive, HepG2 viability inactive, HT1080 IDH1KD tx inactive, HT1080NT lethal inactive, DT40 TDP1 CPT inactive and TGFb SMAD3 inh inactive.
For COc1cccc(/C=N/NC(=O)NC23CC4CC(CC(C4)C2)C3)c1O the results were TDP1 cell noCPT inconclusive, HepG2 viability inactive, HT1080 IDH1KD tx 18µM, HT1080NT lethal inconclusive, DT40 TDP1 CPT inactive and TGFb SMAD3 inh inconclusive.
COc1ccc(CNC(=O)c2cc(C3CC3)nc3c2cnn3C(C)C)cc1 was read as TDP1 cell noCPT inconclusive, HepG2 viability inactive, HT1080 IDH1KD tx inactive, HT1080NT lethal inactive, DT40 TDP1 CPT inconclusive and TGFb SMAD3 inh inactive.
`CC(=O)c1ccc(N2CCN(C(=O)c3ccc(-c4ccccc4)cc3)CC2)cc1` gave TDP1 cell noCPT 13µM, HepG2 viability inactive, HT1080 IDH1KD tx inactive, HT1080NT lethal inactive, DT40 TDP1 CPT inconclusive and TGFb SMAD3 inh inactive.
COc1ccc(-c2ccc(CN3C(CC(C)C)C(=O)N(Cc4cn(CCC5OCCO5)nn4)CCS3(=O)=O)cc2)cc1OC (stereo unspecified) was read as TDP1 cell noCPT 16.4µM, HepG2 viability inactive, HT1080 IDH1KD tx inactive, HT1080NT lethal inactive, DT40 TDP1 CPT 20.6µM and TGFb SMAD3 inh inactive.
Screening O=C(c1ccccc1)N(Cc1ccc2c(c1)OCO2)Cc1nc2ccccc2c(=O)[nH]1 returned TDP1 cell noCPT inconclusive, HepG2 viability inactive, HT1080 IDH1KD tx inactive, HT1080NT lethal inactive, DT40 TDP1 CPT inactive and TGFb SMAD3 inh inactive.
CCc1ccc(CNC(=O)c2cnc3sc(N(CC)CC)nn3c2=O)cc1 was read as TDP1 cell noCPT inconclusive, HepG2 viability inactive, DT40 TDP1 CPT 13µM and TGFb SMAD3 inh inconclusive.
For CCOC(=O)c1c(C)[nH]c(N=Nc2ccccc2C)c1C the results were TDP1 cell noCPT inconclusive, HepG2 viability inactive, HT1080 IDH1KD tx inconclusive, HT1080NT lethal inactive, DT40 TDP1 CPT inactive and TGFb SMAD3 inh inactive.
For CCCCNC(=O)c1ccc2c(c1)N=C(CC)c1ccccc1S2 the results were TDP1 cell noCPT 4.61µM, HepG2 viability inactive, DT40 TDP1 CPT 4.11µM and TGFb SMAD3 inh inactive.
`O=S(=O)(Nc1cccc2ccccc12)c1ccccc1` gave TDP1 cell noCPT inactive, HepG2 viability inactive, HT1080 IDH1KD tx inactive, HT1080NT lethal inactive, DT40 TDP1 CPT inactive and TGFb SMAD3 inh inactive.
